For 5 molecules, z-score and composite z-score results are on record in PubChem BioAssay.

Active and inactive are the calls of the source.

Assay [1] is described as follows: compound effects on differentiated 3T3-L1 adipocyte viability – cell-based, 3T3-L1 adipocytes, calcein-AM fluorescence, 48 h, basal, profiling panel (AID 1163). The note with it: 3T3-L1 adipocytes viability, higher = more signal.
A short description of assay [2]: compound effects on hepatocellular carcinoma cell viability – HepG2, calcein-AM fluorescence, 48 h, basal, profiling panel (AID 1164). The note with it: higher = more signal.
Assay [3] in a line: compound effects on multiple myeloma cell viability – MM1S, calcein-AM fluorescence, 48 h, basal, profiling panel (AID 1165).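 Note: viability of MM1S multiple myeloma cells under basal unstimulated conditions.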 To be noted: higher = more signal.
Assay [4] in a line: calcein-AM signal in unstimulated myeloma cells – cell-based, calcein-AM fluorescence, 48 h, PK04 Diversity Set, profiling panel (AID 1166).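 Note: cells grown under basal conditions without added stimulus.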 To be noted: RPMI8226 myeloma viability, higher = more signal.
Assay [5] is described as follows: JC-1 mitochondrial signal, unstimulated HepG2 cells – cell-based, JC-1 fluorescence, 24 h, 100 nL compound, profiling panel (AID 1167). The note with it: HepG2 mitochondrial potential, higher = more signal.
The nature of assay [6]: JC-1 mitochondrial signal, unstimulated adipocytes – cell-based, JC-1 fluorescence, 3T3-L1 adipocytes, 24 h, 100 nL compound, profiling panel (AID 1168). To be noted: JC-1 mitochondrial fluorescence, higher = more signal, called active from +8 up or from −8 down.
The nature of assay [7]: JC-1 mitochondrial signal, unstimulated myeloma cells – cell-based, JC-1 fluorescence, RPMI8226, 24 h, 100 nL compound, profiling panel (AID 1169). To be noted: JC-1 mitochondrial potential fluorescence, higher = more signal.
A short description of assay [8]: JC-1 mitochondrial signal, unstimulated MM1S myeloma – cell-based, JC-1 fluorescence, 24 h, 100 nL compound, profiling panel (AID 1170). To be noted: MM1S mitochondrial potential, higher = more signal.
A short description of assay [9]: resazurin metabolic signal in A549 cells – cell-based, resazurin fluorescence, 24 h, PK04 Diversity Set, profiling panel (AID 1171). The note with it: A549 viability, higher = more signal, called active from +8 up or from −8 down. A general note: Resazurin is reduced to fluorescent resorufin, in cell work by metabolically active cells.
A short description of assay [10]: resazurin metabolic signal in HepG2 cells – cell-based, resazurin fluorescence, 24 h, PK04 Diversity Set, profiling panel (AID 1172). To be noted: HepG2 viability, higher = more signal.
A short description of assay [11]: budding yeast growth changes without added modifier – OD600, strain BY4716, 24 h, basal condition, primary screen (AID 1173). The note with it: S. cerevisiae BY4716 growth, OD600, 24 h; higher = more signal, called active from +8 up or from −8 down.
Assay [12] in a line: viability profiling in MM1S myeloma cells – cell-based, resazurin fluorescence, basal, 24 h, PK04 Diversity Set, profiling panel (AID 1174). To be noted: higher = more signal, called active from +8 up or from −8 down.
Assay [13] concerns the target Dihydroorotate dehydrogenase (quinone), mitochondrial (Plasmodium falciparum (isolate 3D7)) (UniProt Q08210). Description: inhibition of P. falciparum DHODH – biochemical, C-terminal His tag, absorbance 600 nm, primary screen (AID 1175).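 Note: recombinant parasite enzyme with a five histidine tag at its C terminus.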 The note with it: PfDHODH enzyme, DCIP absorbance 600 nm; higher = more signal, called active from +8 up or from −8 down.
The nature of assay [14]: growth modulation of vineyard yeast isolate – strain RM11-1a, OD600, basal, 24 h, primary screen (AID 1177).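 Note: cultures grown under basal conditions with no added stressor.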 The note with it: S. cerevisiae RM11-1a growth, OD600, 24 h; higher = more signal, called active from +8 up or from −8 down.
Assay [15] is described as follows: growth of efflux-deficient E. coli DRC39 – strain DRC39, OD650, 24 h, E. coli filamentation inducers, primary screen (AID 1178).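 Note: growth measured as culture turbidity by optical density at 650 nm.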 The note with it: E. coli DRC39 acrAB, higher = more signal, called active from +8 up or from −8 down.
Assay [16] is described as follows: growth of efflux-deficient E. coli DRC39 – strain DRC39, OD650, 48 h, E. coli filamentation inducers, primary screen (AID 1179).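 Note: screen aims at cell division blockers that make cells filament.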 The note with it: E. coli DRC39 delta-acrAB growth, higher = more signal, called active from +8 up or from −8 down.
The nature of assay [17]: viability profiling in RPMI8226 myeloma cells – cell-based, resazurin fluorescence, basal, 24 h, PK04 Diversity Set, profiling panel (AID 1180).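 Note: RPMI8826 multiple myeloma cell line at 5000 cells per well.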 To be noted: higher = more signal.
The target of assay [18] is E3 ubiquitin-protein ligase XIAP (Homo sapiens) (UniProt P98170). Description: small molecules binding XIAP protein – biophysical, small-molecule microarray, fluorescence 635 nm, primary screen (AID 1181).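 Note: score merges 667 nm emission and signal to noise over triplicate slides.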 The note with it: higher = more signal.
For assay [19], the system named is XIP peptide (Xip251-270) binding. Description: XIP fragment 251-270 binding compounds – biochemical, small-molecule microarray, fluorescence 635/667 nm, 0.1 µg/mL protein, primary screen (AID 1182). The note with it: fluorescent protein binding, 635 nm, higher = more signal, called active from +8 up or from −8 down.
A further assay relates to XIP peptide (Xip251-270). Description: compounds binding XIP fragment 251-270 – biochemical, small-molecule microarray, fluorescence 635/667 nm, 0.5 µg/mL protein, primary screen (AID 1183). To be noted: fluorescence 635 nm, higher = more signal.

Sequence of Dihydroorotate dehydrogenase (quinone), mitochondrial (Plasmodium falciparum (isolate 3D7)) (Q08210 whole entry, looked up): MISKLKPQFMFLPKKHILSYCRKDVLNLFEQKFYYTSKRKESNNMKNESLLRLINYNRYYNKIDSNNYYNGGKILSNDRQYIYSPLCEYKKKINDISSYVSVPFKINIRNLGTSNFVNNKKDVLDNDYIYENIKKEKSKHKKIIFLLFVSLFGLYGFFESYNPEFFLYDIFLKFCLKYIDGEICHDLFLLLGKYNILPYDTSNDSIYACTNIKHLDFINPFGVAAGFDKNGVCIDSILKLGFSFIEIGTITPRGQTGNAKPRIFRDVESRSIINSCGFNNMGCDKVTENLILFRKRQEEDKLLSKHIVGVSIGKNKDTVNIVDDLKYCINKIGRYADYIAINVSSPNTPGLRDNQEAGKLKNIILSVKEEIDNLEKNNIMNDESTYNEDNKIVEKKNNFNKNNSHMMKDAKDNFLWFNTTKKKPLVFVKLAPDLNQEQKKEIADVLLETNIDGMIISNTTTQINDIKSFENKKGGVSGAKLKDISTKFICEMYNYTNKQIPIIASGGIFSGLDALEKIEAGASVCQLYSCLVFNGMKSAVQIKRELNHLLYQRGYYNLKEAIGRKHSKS
Sequence of E3 ubiquitin-protein ligase XIAP (Homo sapiens) (P98170 whole entry, looked up, the tested form may be a part): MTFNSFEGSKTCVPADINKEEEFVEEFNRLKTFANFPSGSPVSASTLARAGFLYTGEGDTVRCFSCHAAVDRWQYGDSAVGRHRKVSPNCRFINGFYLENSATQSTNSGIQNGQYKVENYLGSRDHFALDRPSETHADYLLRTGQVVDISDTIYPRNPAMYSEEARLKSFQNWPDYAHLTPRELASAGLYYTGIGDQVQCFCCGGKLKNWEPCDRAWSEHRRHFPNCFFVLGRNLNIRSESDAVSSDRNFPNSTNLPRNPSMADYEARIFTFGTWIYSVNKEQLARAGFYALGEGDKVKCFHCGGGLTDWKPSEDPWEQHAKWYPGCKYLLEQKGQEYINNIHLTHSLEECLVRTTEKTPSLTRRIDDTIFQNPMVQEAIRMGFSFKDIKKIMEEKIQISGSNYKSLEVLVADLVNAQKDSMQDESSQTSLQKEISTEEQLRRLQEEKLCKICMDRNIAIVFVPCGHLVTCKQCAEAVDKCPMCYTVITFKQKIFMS

On to `C=CCNC(=O)[C@H]1[C@@H]2C(=O)O[C@@H](c3ccccc3)[C@@H](c3ccccc3)N2[C@@H](c2ccccc2OCCO)[C@]12C(=O)N(C(=O)OCCOC)c1ccc(C#CCCO)cc12`, for which the z-score in [1] was 0.674; in assay [2], -0.123; in assay [3], -2.04; in assay [4], -1.42; in [5] it was 0.534; in assay [6], 0.825 (inactive). For the same molecule, the z-score in [7] was -0.847; in assay [8], -0.665; in assay [9], 0.659 (inactive); in [10] it was -0.156; in assay [11], 0.799 (inactive); in assay [12], 0.287 (inactive). Besides, the z-score in [14] is 1.57 (inactive); in [15], 0.488 (inactive); in [16], 0.985 (inactive); in assay [17], -0.0311. Also, the composite z-score in assay [13] was -0.409 (inactive); in assay [18], 0.355; in assay [19] it was 0.58 (inactive); in the assay on XIP peptide (Xip251-270) it was 0.507.

For the molecule `CC(C)(C)OC(=O)CC[C@@]12N=C(c3ccc(OCCCO)cc3)O[C@@H]1c1ccccc1N(Cc1ccccc1)C2=O`, the z-score in [1] was 1.87; in assay [2] it was -0.186; in [3] it was -1.9; in [4] it was -3.34; in assay [5], 0.624; in assay [6] it was 1.69 (inactive). The z-score in [7] is -0.778; in assay [8], 1.44; in assay [9], 0.345 (inactive); in assay [10], 0.375; in [11], -0.075 (inactive); in [12], -0.0313 (inactive). In addition, the z-score in assay [14] is 1.17 (inactive); in [15], 1.59 (inactive); in assay [16], 0.358 (inactive); in assay [17] it was 0.574. Moreover, the composite z-score in [13] was 0.463 (inactive); in [18], -0.635; in assay [19] it was 1.63 (inactive); in the assay with XIP peptide (Xip251-270), 0.693.

In the case of `CCCCCN1CC=CC23O[C@@H]4/C=C\CCC(C)OC(=O)C4[C@H]2C(=O)N(CCCO)[C@@H]3C1=O` (stereo not given in full), the z-score was 1.42 in assay [1]; 0.495 in assay [2]; -1.25 in assay [3]; 0.279 in assay [4]; 0.197 in assay [5]; 0.399 (inactive) in assay [6]. The z-score is 0.318 in [7]; 0.962 in assay [8]; 0.427 (inactive) in [9]; 0.605 in assay [10]; -1.26 (inactive) in [11]; 1.5 (inactive) in assay [12]. In addition, the z-score in assay [14] is -0.599 (inactive); in [15], 1.54 (inactive); in assay [16], 1.11 (inactive); in assay [17] it was 1.4. Also, the composite z-score in [13] was 0.564 (inactive); in assay [18] it was -0.0351; in assay [19] it was 0.156 (inactive); in the assay with XIP peptide (Xip251-270) it was -0.827.

`CCCC[C@@H](O)C1=C(C)C[C@H]2C(=O)N(C)C(=O)[C@H]2[C@H]1CO`: the z-score is -0.552 in assay [1]; 0.257 in assay [2]; 0.0991 in [3]; -0.0268 in assay [4]; 1.2 in [5]; 1.01 (inactive) in assay [6]. Also, the z-score in assay [7] was -0.363; in assay [8], 0.613; in [9], 0.199 (inactive); in assay [10], 0.648; in assay [11], -3.48 (inactive); in [12], 0.987 (inactive). Moreover, the z-score in assay [14] was -1.09 (inactive); in [15] it was 2.71 (inactive); in assay [16], 1.75 (inactive); in assay [17], 1.03. The composite z-score in assay [13] is 0.312 (inactive); in assay [18] it was 0.0769; in assay [19], 0.627 (inactive); in the assay with XIP peptide (Xip251-270), 0.586.

For `CCCNC(=O)[C@@H]1c2ccccc2C(=O)N(Cc2cc(C(F)(F)F)cc(C(F)(F)F)c2)[C@H]1c1ccc(CO)cc1`, the z-score in assay [1] was 1.6; in assay [2], 0.174; in assay [3], -0.298; in assay [4], -1; in [5], 1.4; in assay [6], -0.652 (inactive). In addition, the z-score in [7] is 0.188; in [8], 1.01; in assay [9], 0.741 (inactive); in assay [10], 0.397; in assay [11] it was -0.367 (inactive); in assay [12], 1.52 (inactive). Also, the z-score was 0.288 (inactive) in [14], 1.06 (inactive) in assay [15], -0.625 (inactive) in assay [16] and 1.63 in assay [17]. In addition, the composite z-score in assay [13] was 0.754 (inactive); in assay [18], -0.374; in [19], 0.133 (inactive); with XIP peptide (Xip251-270), 0.219.
